# The panel holds about 83,000 compounds, 20% with a hit somewhere; the sample as a whole holds those more often.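 48-hour exposure, single concentration, 96-well plates; percent growth endpoint where 0 means no net growth. Active: below 10.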 A number with no mark means an inactive call. Activity calls are given as the source filed them.
# What was measured:
# Test in all cases: NCI-60 one-dose screen, 48 h (100 = growth as untreated, 0 = no growth, -100 = all killed)
# Conditions in all cases: 10 µM unless noted
# SR leukemia = test system: SR leukemia
# RPMI-8226 leukemia = test system: RPMI-8226 leukemia
# OVCAR-5 ovarian = test system: OVCAR-5 ovarian
# OVCAR-4 ovarian = test system: OVCAR-4 ovarian
# SK-OV-3 ovarian = test system: SK-OV-3 ovarian
# IGROV1 ovarian = test system: IGROV1 ovarian
# OVCAR-3 ovarian = test system: OVCAR-3 ovarian
# HS 578T breast = test system: HS 578T breast
# NCI/ADR-RES ovarian = test system: NCI/ADR-RES ovarian
# T-47D breast = test system: T-47D breast
# BT-549 breast = test system: BT-549 breast
# MDA-MB-435 melanoma = test system: MDA-MB-435 melanoma
# SW-620 colon = test system: SW-620 colon
# MCF7 breast = test system: MCF7 breast
# HCT-116 colon = test system: HCT-116 colon
# HCC-2998 colon = test system: HCC-2998 colon
# KM12 colon = test system: KM12 colon
SMILES,growth (SR leukemia),growth (RPMI-8226 leukemia),growth (OVCAR-5 ovarian) [%],growth (OVCAR-4 ovarian),growth (SK-OV-3 ovarian),growth (IGROV1 ovarian),growth (OVCAR-3 ovarian),growth (HS 578T breast),growth (NCI/ADR-RES ovarian),growth (T-47D breast),growth (BT-549 breast),growth (MDA-MB-435 melanoma),growth (SW-620 colon),growth (MCF7 breast),growth (HCT-116 colon),growth (HCC-2998 colon),growth (KM12 colon)
C=C(C)[C@@H]1CCC[C@]2(COS(=O)(=O)c3ccc(C)cc3)CC[C@]3(C)[C@@H](CC[C@@H]4[C@@]5(C)CCCNC(C)(C)[C@@H]5CC[C@]43C)[C@@H]12,-46.1% (active),-14.8% (active),63.3,-64.4% (active),98.7%,-87.1% (active),-87.7% (active),61.4%,-3.42% (active),59.6%,83.7%,-25.3% (active),-69.4% (active),-32.6% (active),-82.8% (active),-75.8% (active),-25.2% (active)
Cc1ccc(Nc2cc(N)nc(N)n2)cc1Cl,108%,81.6%,94.6,90.3%,93.8%,91%,96.7%,98.3%,97%,76.6%,,98.9%,112%,74.7%,81%,100%,93%
CCOC(=O)C/C(=N\Nc1cc(=O)[nH]c2ccc(Br)cc12)C(=O)OCC,40.8%,83.2%,99.6,96.6%,105%,82.6%,100%,92%,93.4%,105%,96.6%,101%,90.4%,91.9%,99.7%,96.9%,96%
COc1cc(-c2cncn2-c2ccc(-c3nc4ccc(F)cc4s3)cc2)ccc1F,73%,53.6%,75.7,85.6%,106%,52.8%,97.5%,97.4%,80.3%,76.3%,85.3%,87.4%,54.3%,64.3%,37.7%,80.2%,81.7%
O=C(COc1ccc(-c2nc3cc(Cl)c(Cl)cc3[nH]2)cc1)N=Nc1c(O)[nH]c2ccc(Cl)cc12,31.1%,56%,95.6,64.2%,84.5%,79.9%,75.1%,67.5%,95.8%,56.8%,76.7%,83.5%,56.1%,25.6%,54.4%,95.1%,64.5%
O=C1Nc2ccc(C(=O)O)cc2/C1=N/c1nnc(Sc2ccccc2)s1,87.8%,99.1%,113,111%,,99.7%,105%,96.8%,110%,103%,123%,102%,103%,101%,104%,112%,99.9%
Cn1cc(-c2csc(-c3c[nH]c4ccccc34)n2)c2cnccc21,-7.21% (active),-28% (active),75.4,14.3%,85.3%,47.3%,-59.8% (active),88.3%,35.9%,-3.84% (active),,-72.5% (active),,16.7%,-59.7% (active),87%,22.8%
O=C(OC(CO)C(=O)NC12CC3CC(CC(C3)C1)C2)c1ccc(Cl)cc1 (stereo not given),84.7%,98%,96.3,101%,107%,109%,115%,99.5%,107%,92.8%,106%,94.6%,101%,91.8%,90.9%,113%,111%
CCC(=O)Oc1ccc(-c2ccccc2)cc1Br,107%,104%,104,105%,120%,112%,114%,115%,110%,101%,109%,109%,99.1%,93.6%,104%,112%,111%
Cc1ccc(C2=Nc3c(N)ncnc3NC(c3cccc(Nc4ccnc5cc(C(F)(F)F)ccc45)c3)C2)cc1 (stereo not given),-19.3% (active),-26.6% (active),75.2,45.6%,46.7%,44.7%,39.2%,43.3%,17.4%,38.4%,53.6%,-55.4% (active),12.3%,8.09% (active),12.6%,31%,15.9%
c1ccc(-c2oc(-c3ccccc3)c(CN3CCCCC3)c2CN2CCCCC2)cc1,-2.07% (active),-6.38% (active),50.3,11.9%,,44.7%,23.4%,34.3%,39.8%,8.84% (active),43.3%,31.7%,39.6%,11.7%,20.9%,-22.9% (active),22%
O=CN1N=C(c2cccc(Nc3ccnc4cc(Cl)ccc34)c2)CC1c1ccccc1 (stereo not given),9.69% (active),27.7%,36.3,41.2%,8.25% (active),28.9%,-12.9% (active),1.24% (active),3.37% (active),45.5%,35.7%,-34.4% (active),34.2%,19.3%,7.26% (active),12.4%,19.7%
N#Cc1c(-c2ccccc2)cc(-c2ccc(Nc3nc(Nc4ccc(Cl)cc4)nc(Nc4ccc(Cl)cc4)n3)cc2)nc1N,-30.8% (active),-45.4% (active),63.2,-15.2% (active),110%,-8.08% (active),-54% (active),14.4%,53.2%,-39.5% (active),-68.1% (active),-34.4% (active),-39.2% (active),22%,4.99% (active),-14.3% (active),50.1%
COc1ccc(OC)c(/C=N/Nc2ncnc3c2c(C)nn3C)c1,81.4%,100%,93.2,118%,102%,102%,107%,88%,101%,84.6%,101%,105%,107%,85.2%,109%,102%,103%
CCOC(=O)C1=C(N)Oc2c(sc3c(F)cccc23)C1c1ccc(O)cc1 (stereo not given),15.3%,25.2%,92.4,38.4%,78.9%,48.9%,45.3%,31.9%,36.6%,26.5%,23.3%,5.63% (active),31.1%,14.9%,26%,38%,24%
N#Cc1ccc(O)c(C2=NCC(c3cccc(Oc4ccccc4)c3)O2)c1 (stereo not given),19.7%,28.1%,55.5,18.3%,-1.44% (active),19.2%,27.3%,52.6%,2.42% (active),-12.5% (active),30.6%,35.2%,25.6%,21.4%,16.9%,43.7%,21%
O=C1/C(=C/c2ccccc2Br)COc2ccc(O)cc21,10.3%,1.71% (active),91.9,77.8%,128%,78.6%,54.5%,70.5%,46.9%,83.7%,53.9%,40.9%,18.3%,9.13% (active),18.6%,100%,23.9%
C=CCn1c(C)nc2ccc(Nc3nc(Nc4ccc5nc(C)n(CC=C)c5c4)c4ccccc4n3)cc21,-57.2% (active),-43.3% (active),25.1,-93.3% (active),,-47.5% (active),-95.4% (active),-41.4% (active),53.5%,-91% (active),72.1%,-78% (active),-80.5% (active),-87.9% (active),-97.8% (active),-52.7% (active),-84.8% (active)

# Source: PubChem BioAssay (NCI)
